PubChem BioAssay (NCI)
About 83,000 compounds went through this panel and 20% of them were active in at least one assay; those are over-represented in the sample as a whole.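 Assay: single dose, 48 h. Readout: percent growth (0 = no net growth; negative = cell death). Active: <10.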 Active and inactive are the calls of the source.

How the values were obtained:
Experiment in all cases: NCI-60 one-dose screen, 48 h (100 = growth as untreated, 0 = no growth, -100 = all killed)
Conditions in all cases: 10 µM unless noted
SK-MEL-2 melanoma = test system: SK-MEL-2 melanoma
EKVX NSCLC = test system: EKVX NSCLC
SN12C renal = test system: SN12C renal
UO-31 renal = test system: UO-31 renal
TK-10 renal = test system: TK-10 renal
ACHN renal = test system: ACHN renal
CAKI-1 renal = test system: CAKI-1 renal
A498 renal = test system: A498 renal
CCRF-CEM leukemia = test system: CCRF-CEM leukemia
MOLT-4 leukemia = test system: MOLT-4 leukemia

Measured: growth

O=C1CC[C@H](c2ccc(O)c3c2C(=O)[C@@H]2O[C@@H]2C3=O)c2cccc(O)c21
active: UO-31 renal -77.4% | TK-10 renal 3.89% | ACHN renal -42% | CAKI-1 renal 2.61% | CCRF-CEM leukemia -2.85%
inactive: SK-MEL-2 melanoma 69.5% | EKVX NSCLC 102% | SN12C renal 54.6% | A498 renal 85% | MOLT-4 leukemia 45.1%

O=C1c2cc3c(cc2-c2c1c1ccc(F)cc1c(=O)n2C[C@H](O)[C@@H](O)[C@H](O)CO)OCO3
inactive: EKVX NSCLC 13%
active: SK-MEL-2 melanoma -27.2% | SN12C renal 4.69% | UO-31 renal -21.3% | TK-10 renal -0.938% | ACHN renal -42.9% | CAKI-1 renal -7.09% | A498 renal -78.8% | CCRF-CEM leukemia 5.88% | MOLT-4 leukemia -6.28%

COc1ccc(-c2nc3ccc(-c4nc5ccc(N6CCN(c7ccc(F)cc7)CC6)cc5[nH]4)cc3[nH]2)cc1OC
inactive: SK-MEL-2 melanoma 109% | EKVX NSCLC 99.6% | SN12C renal 80.7% | UO-31 renal 89% | TK-10 renal 133% | ACHN renal 62.3% | CAKI-1 renal 84.6% | A498 renal 98.3% | CCRF-CEM leukemia 20.9% | MOLT-4 leukemia 27.9%

O=C1CC(=NCC(=O)n2c(-c3ccccc3)nc3ccccc32)NN1
inactive: SK-MEL-2 melanoma 98.7% | EKVX NSCLC 77.5% | SN12C renal 99% | UO-31 renal 69.3% | TK-10 renal 155% | ACHN renal 93.3% | CAKI-1 renal 75.9% | A498 renal 56.1% | CCRF-CEM leukemia 107% | MOLT-4 leukemia 103%

COc1cccc(Nc2nc(SC)nc(-c3cccc([N+](=O)[O-])c3)c2C#N)c1
inactive: SK-MEL-2 melanoma 96.3% | EKVX NSCLC 64.7% | SN12C renal 68.8% | UO-31 renal 26.7% | TK-10 renal 75.8% | ACHN renal 23.9% | CAKI-1 renal 60.1% | A498 renal 78.5% | CCRF-CEM leukemia 99.6% | MOLT-4 leukemia 98.2%

C=CC(=O)Nc1cccc(Nc2nc(SC)nc(-c3cccc([N+](=O)[O-])c3)c2C#N)c1
inactive: SK-MEL-2 melanoma 46.8% | EKVX NSCLC 53.2% | SN12C renal 62.9% | UO-31 renal 60.8% | TK-10 renal 32.1% | ACHN renal 55.6% | CAKI-1 renal 42.6% | CCRF-CEM leukemia 72.2% | MOLT-4 leukemia 59.8%
active: A498 renal -1.13%

N#Cc1c(-c2ccc(Cl)cc2)nc(NN=Cc2ccco2)nc1N1CCOCC1
inactive: SK-MEL-2 melanoma 82.3% | EKVX NSCLC 46.5% | SN12C renal 82.1% | UO-31 renal 27.1% | TK-10 renal 68.8% | ACHN renal 76.7% | CAKI-1 renal 62.8% | CCRF-CEM leukemia 88.7% | MOLT-4 leukemia 83%
active: A498 renal -19.9%

COc1cc2c(cc1-c1c(C)noc1C)ncc1nc(C3CCCC3)n([C@H](C)COC(F)F)c12
active: UO-31 renal -30% | A498 renal -27.3%
inactive: SK-MEL-2 melanoma 67.8% | EKVX NSCLC 44.2% | SN12C renal 57.3% | TK-10 renal 30.6% | ACHN renal 32.9% | CAKI-1 renal 18.7% | CCRF-CEM leukemia 48.7% | MOLT-4 leukemia 42.3%

N#CCCN=Nc1c(O)[nH]c2ccc([N+](=O)[O-])cc12
inactive: SK-MEL-2 melanoma 95.6% | EKVX NSCLC 91.3% | SN12C renal 98.7% | UO-31 renal 76.9% | TK-10 renal 108% | ACHN renal 96.3% | CAKI-1 renal 86.1% | A498 renal 94.3% | CCRF-CEM leukemia 103% | MOLT-4 leukemia 100%

Cc1oc(-c2ccc(Cl)cc2Cl)cc1C(=O)Nc1nccs1
inactive: SK-MEL-2 melanoma 102% | EKVX NSCLC 70.7% | SN12C renal 78.3% | UO-31 renal 82% | TK-10 renal 103% | ACHN renal 62.5% | CAKI-1 renal 78.1% | A498 renal 102% | CCRF-CEM leukemia 89% | MOLT-4 leukemia 94%

CCN(CC)S(=O)(=O)c1ccc(OC)c(NC(=O)c2[nH]c(C)c3c2CCCCC3=O)c1
inactive: SK-MEL-2 melanoma 55.3% | EKVX NSCLC 43.5% | SN12C renal 42% | UO-31 renal 14.4% | TK-10 renal 13.5% | ACHN renal 31.1% | CAKI-1 renal 15.1% | A498 renal 15.1% | CCRF-CEM leukemia 55.7% | MOLT-4 leukemia 64.9%

CSc1nc(NCc2ccccc2)c(C#N)c(-c2cccc([N+](=O)[O-])c2)n1
inactive: SK-MEL-2 melanoma 102% | EKVX NSCLC 85.4% | SN12C renal 93.2% | UO-31 renal 78.3% | TK-10 renal 124% | ACHN renal 95.6% | CAKI-1 renal 75.4% | A498 renal 66.1% | CCRF-CEM leukemia 99.7% | MOLT-4 leukemia 103%

COc1cccc(-c2nc3sccn3c2-c2ccnc(NCCCNS(=O)(=O)c3c(Cl)cccc3Cl)c2)c1
inactive: SK-MEL-2 melanoma 67.5% | EKVX NSCLC 58.7% | SN12C renal 60.9% | UO-31 renal 32.4% | TK-10 renal 100% | ACHN renal 49.9% | CAKI-1 renal 44.1% | A498 renal 71.3% | CCRF-CEM leukemia 31.9% | MOLT-4 leukemia 28.9%

COc1ccc(CCNc2nc(SC)nc(-c3cccc([N+](=O)[O-])c3)c2C#N)cc1OC
inactive: SK-MEL-2 melanoma 98.6% | EKVX NSCLC 80.5% | SN12C renal 84% | UO-31 renal 84.8% | TK-10 renal 112% | ACHN renal 72% | CAKI-1 renal 78% | A498 renal 94.8% | CCRF-CEM leukemia 98.7% | MOLT-4 leukemia 95%

C=CC(=O)Nc1cccc(-c2nc(SC)nc(NCCc3ccc(OC)c(OC)c3)c2C#N)c1
inactive: SK-MEL-2 melanoma 65.7% | EKVX NSCLC 43.8% | SN12C renal 47.6% | UO-31 renal 45.1% | TK-10 renal 82.4% | ACHN renal 35.7% | CAKI-1 renal 52.8% | A498 renal 18.5% | CCRF-CEM leukemia 26.3%
active: MOLT-4 leukemia 2.39%

C=CC(=O)Nc1cccc(-c2nc(SC)nc(Nc3ccccc3OC)c2C#N)c1
inactive: SK-MEL-2 melanoma 73.9% | EKVX NSCLC 63.7% | SN12C renal 48.4% | UO-31 renal 19.2% | TK-10 renal 36.1% | ACHN renal 37.7% | CAKI-1 renal 56.6% | A498 renal 61.4% | CCRF-CEM leukemia 40.8% | MOLT-4 leukemia 33.4%

C=C1c2nc3ccccc3n2C=C(c2ccc(Cl)cc2)N1Cc1ccc(OC)cc1
inactive: SK-MEL-2 melanoma 70.4% | EKVX NSCLC 71.3% | SN12C renal 92.2% | UO-31 renal 52.2% | TK-10 renal 138% | ACHN renal 89.5% | CAKI-1 renal 85.7% | A498 renal 90.5% | CCRF-CEM leukemia 86.3% | MOLT-4 leukemia 64.8%

O=C(N/N=C/c1c[nH]c2ccccc12)c1cc(-c2ccccc2)on1
inactive: SK-MEL-2 melanoma 101% | EKVX NSCLC 87.9% | SN12C renal 92.3% | UO-31 renal 60.7% | TK-10 renal 125% | ACHN renal 87.6% | CAKI-1 renal 69.7% | A498 renal 78.6% | CCRF-CEM leukemia 46.1% | MOLT-4 leukemia 69.5%

CC[C@@H](C(=O)[C@@H](C)[C@@H](O)[C@H](C)[C@@H]1O[C@@H]([C@@H](CC)C(=O)O)CC[C@@H]1C)[C@H]1OC2(C=C[C@@H](O)[C@]3(CC[C@@](C)([C@H]4CC[C@](O)(CC)[C@H](C)O4)O3)O2)[C@H](C)C[C@@H]1C (stereo not given in full)
inactive: EKVX NSCLC 34.3% | SN12C renal 16.1% | UO-31 renal 20.4% | TK-10 renal 29.7% | ACHN renal 33.4% | CAKI-1 renal 18.2%
active: SK-MEL-2 melanoma -55.1% | A498 renal -79.2% | CCRF-CEM leukemia 0.899% | MOLT-4 leukemia -8.95%

Nc1ccc(-c2cc3c(NCc4ccccc4)ncnc3s2)cc1
inactive: SK-MEL-2 melanoma 85.1% | EKVX NSCLC 57.9% | SN12C renal 72.6% | UO-31 renal 58.5% | TK-10 renal 50.2% | ACHN renal 52.7% | CAKI-1 renal 63.1% | A498 renal 52.6% | CCRF-CEM leukemia 81.9% | MOLT-4 leukemia 83.7%

C#CCOc1ccc2ncnc(N3CCN(C(=O)CCl)CC3)c2c1
inactive: SK-MEL-2 melanoma 87.6% [8.25 µM] | EKVX NSCLC 96.7% [8.25 µM] | SN12C renal 40.7% [8.25 µM] | UO-31 renal 75.5% [8.25 µM] | TK-10 renal 99.1% [8.25 µM] | CAKI-1 renal 109% [8.25 µM] | A498 renal 110% [8.25 µM] | CCRF-CEM leukemia 10.7% [8.25 µM] | MOLT-4 leukemia 67.1% [8.25 µM]
active: ACHN renal -54.7% [8.25 µM]

O=C1NC(=Nc2ccc(O)cc2)S/C1=C\c1cccc(Cl)c1
inactive: SK-MEL-2 melanoma 109% | EKVX NSCLC 84.2% | SN12C renal 82% | UO-31 renal 42.5% | TK-10 renal 97.3% | ACHN renal 84.5% | CAKI-1 renal 70% | A498 renal 50.1% | CCRF-CEM leukemia 27.1% | MOLT-4 leukemia 45.4%

Cn1cc(C(=O)c2nc(-c3c[nH]c4ccccc34)no2)c2ccccc21
inactive: SK-MEL-2 melanoma 65.3% | EKVX NSCLC 50.5% | SN12C renal 91.3% | UO-31 renal 61.6% | TK-10 renal 68.2% | ACHN renal 86.4% | CAKI-1 renal 56.9% | A498 renal 95.9% | CCRF-CEM leukemia 86.7% | MOLT-4 leukemia 72.5%

Cc1ccc(C2Oc3ccccc3C3CC(c4cccs4)=NN32)cc1 (stereo not given)
inactive: SK-MEL-2 melanoma 98.2% | EKVX NSCLC 80.9% | SN12C renal 92.5% | UO-31 renal 65.3% | TK-10 renal 108% | ACHN renal 98.7% | CAKI-1 renal 82.3% | A498 renal 107% | CCRF-CEM leukemia 95.3% | MOLT-4 leukemia 97.5%

CN(C)CCN1C(=O)c2cccc3c(N)ccc(c23)C1=O
inactive: SK-MEL-2 melanoma 19.6% | EKVX NSCLC 30.5% | SN12C renal 33.6% | UO-31 renal 26.8% | TK-10 renal 58.9% | ACHN renal 12.8% | A498 renal 65.6% | CCRF-CEM leukemia 10.5%
active: CAKI-1 renal -7.49% | MOLT-4 leukemia 1.9%

CCOC(=O)c1sc2nc(-c3cccc(OC)c3)nc(N3CCOCC3)c2c1C
inactive: SK-MEL-2 melanoma 93.2% | EKVX NSCLC 87.7% | SN12C renal 87.5% | UO-31 renal 79.7% | TK-10 renal 98.1% | ACHN renal 103% | CAKI-1 renal 79.8% | A498 renal 101% | CCRF-CEM leukemia 98.4% | MOLT-4 leukemia 93.1%
